Results on 63 compounds are retold here after PubChem BioAssay AID504594 (Broad Institute, 2011).

The structures appear in SMILES notation. Screen size: about 2,000 compounds; fewer than 10 were called active.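 How the source made its calls: active means growth inhibition of at least 75% in every replicate, which also brings the mean inhibition to 75% or more; inconclusive means mean inhibition 75% or more but some replicate under 75%; inactive means the rest.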 The list is a sample of the results.

The assay is described as follows: reduced viability of yeast carrying PfHsp90 – S. cerevisiae, BacTiter-Glo luminescence, antimalarial PfHsp90 inhibitor project, primary screen (AID 504594).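 Further: 0% = DMSO neutral control wells and 100% = 20 µM radicicol control wells; higher value means stronger growth inhibition because the sign is flipped.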 As to conditions: S. cerevisiae expressing PfHsp90, BacTiter-Glo growth, 48 h; at 9.4 µM; stronger effect = higher value.
In the case of `Clc1ccc2c(c1)[C@H]1OCC[C@H]1[C@@H](c1ccco1)N2`, the growth inhibition is 1.42% (inactive).
The result for `CC(C)CN1CCN(Cc2ccc3ncccc3c2)CC1CCO` (stereo not drawn) reads -15.2% (inactive); that for `Cc1ccc(S(=O)(=O)Oc2ccccc2/C=N/N=C(N)N)cc1`, 9.9% (inactive); that for `O=C1c2ccccc2C(=O)N1/N=C/c1ccc(Oc2ccc([N+](=O)[O-])cn2)cc1`, 4.52% (inactive).
As to `COc1ccc2c(c1OC)C(=O)N1C2SC[C@H]1C(=O)NC1CC(C)(C)NC(C)(C)C1` (stereo partly drawn), the growth inhibition was 2.59% (inactive).
The result for `O=C1NCC2=C1C(c1ccccc1)Nc1ccccc1N2` (stereo not drawn) reads 6.48% (inactive).
The result for `Cc1ccc2c(CN3CCN(Cc4ccc5c(c4)OCO5)CC3)cc(=O)oc2c1C` reads 0.516% (inactive).
With `CC(C)N(Cc1nccn1C)C(=O)CC1C(=O)NCCN1Cc1ccccc1C(F)(F)F` (stereo not drawn) the figure was -0.671% (inactive).
With `O=c1cc(-c2ccccc2)oc2cc(OCc3ccccc3)cc(O)c12`, the growth inhibition was 2.87% (inactive).
As to `COc1ccc2cc(C(=O)Nc3ccc(S(N)(=O)=O)cc3)sc(=O)c2c1OC`, the growth inhibition was 5.36% (inactive).
The result for `Cc1c(Cc2ccccc2)c(=O)oc2c(CN(C)C)c(O)c(Cl)cc12` reads -2.33% (inactive); that for `CC(C)c1ccc(/C=C/C(=O)O)cc1`, -10.9% (inactive); that for `C=C(C)[C@@H]1CC=C(CN2CCC(N3CCC(C(=O)N4CCCC4)CC3)CC2)CC1`, -0.183% (inactive).
Take `Cc1cccc(Oc2coc3cc(OC(=O)c4cncc(Br)c4)ccc3c2=O)c1`: the growth inhibition is -0.933% (inactive).
The result for `COc1ccc(-c2cc(=O)oc3cc(OC(C)C(=O)O)ccc23)cc1` (stereo not drawn) reads -0.213% (inactive).
The result for `COc1ccc(C(=O)NCC2OCCc3ccccc32)cc1` (stereo not drawn) reads -3.22% (inactive).
With `Cn1cnc2c1c(=O)n(CC(O)CO)c(=O)n2C` (stereo not drawn) the figure was -5.12% (inactive).
Regarding `CC(=O)N1N=C(c2cccs2)CC1c1ccc(C)o1` (stereo not drawn), the growth inhibition is 15.9% (inactive).
With `Cc1ccc(Nc2ncccc2C(=O)O)cc1C` the figure was -4.41% (inactive); with `CCOCCn1c(C(C)O)nc2ccccc21` (stereo not drawn), -8.58% (inactive); with `O=c1nc2cccc3c2=c(/c1=C(\O)c1ccccc1)c1ccccc1c3=O`, -23.6% (inactive).
The result for `COc1ccccc1C1(CC(=O)N2CCCCC2)CCOC(C(C)C)C1` (stereo not drawn) reads 14.4% (inactive).
The result for `O=c1c2ccccc2nc2n1CCCN2` reads 6.84% (inactive); that for `CC1(C)Cc2ccccc2C(C(Cc2ccccc2)C(N)=O)=N1` (stereo not drawn), -4.58% (inactive).
On to `CC(C)(C)OC(=O)COc1cc(OCC(=O)OC(C)(C)C)c2c(=O)cc(-c3ccccc3)oc2c1`, for which the growth inhibition was -8.59% (inactive).
In the case of `Cc1ccccc1OCC(O)CN1CCN(C)CC1` (stereo not drawn), the growth inhibition is 2.9% (inactive).
Take `COc1cc2c(cc1O)CCN(C(=O)c1ccco1)C2C` (stereo not drawn): the growth inhibition is 3.62% (inactive).
Turning to `COc1ccc(CC(=O)N2CC3(C)CC2CC(C)(C)C3)cc1OC` (stereo not drawn), the growth inhibition was 12.2% (inactive).
With `CCOC(=O)C1(Cc2cccc(Cl)c2)CCCN(C2CCN(C(C)=O)CC2)C1` (stereo not drawn) the figure was -10.8% (inactive).
With `COc1ccc(-n2cc(CNCc3cccnc3)c(-c3cccc(F)c3)n2)cc1` the figure was -18.3% (inactive); with `COc1ccccc1C(=O)N=C1NC(=O)CC2C(=O)NCCN12` (stereo not drawn), 2.95% (inactive).
With `O=C1Nc2ccc3sc4ccccc4c3c2C1=O` the figure was -1.28% (inactive); with `CCOC(=O)c1ccc(N2C(=O)C(CC(=O)NC)N(CCc3ccc(OC)c(OC)c3)C2=S)cc1` (stereo not drawn), 8.13% (inactive); with `COc1ccc(C=NCC2COc3ccccc3O2)cc1OC` (stereo not drawn), 13.6% (inactive).
On to `Cn1c(Oc2ccc3c(c2)OCO3)nc2c1c(=O)n(Cc1ccccc1)c(=O)n2C`, for which the growth inhibition is 5.1% (inactive).
For the compound `O=C1C(=O)N2C(=C1C(=O)N1CCCCCC1)c1ccccc1CC21CCCC1`, the growth inhibition was -4.5% (inactive).
On to `COc1cc(CNc2ccc(C)c(C)c2)cc(OC)c1OC`, for which the growth inhibition is 13.4% (inactive).
For the compound `Cc1ccccc1-c1nn(-c2ccc(F)cc2F)cc1CNCCN(C)C`, the growth inhibition is -12.6% (inactive).
Turning to `CCOC(=O)NN1C(=O)c2ccccc2NC1c1ccc(OC)c(OC)c1` (stereo not drawn), the growth inhibition was -6.91% (inactive).
With `CCn1c(SCC(=O)c2ccccc2)nc2ccccc2c1=O` the figure was -10.3% (inactive); with `CCOCCCNCc1cn(-c2ccc(F)cc2F)nc1-c1ccccc1C`, 5.3% (inactive); with `O=C(O)C[C@@H](O)C(=O)O`, -8.31% (inactive).
The result for `Cc1ccc2c(c1)c(C)cc(=O)n2CCC(=O)O` reads -4.29% (inactive).
The result for `Cc1ccc(C2=NOC(=O)/C2=C\C=C\c2ccccc2)cc1` reads 14.3% (inactive).
For `O=C(CN1CCN(Cc2ccccc2)CC1)N1CCCc2c1c(=O)oc1ccc(O)cc21`, the growth inhibition was -7.45% (inactive).
With `Cc1ccc(C(=O)Nc2ccc(O)cc2C(=O)O)cc1C` the figure was 4.07% (inactive); with `CC(C)CCc1noc(CN2CCC(CCN3CCCC3=O)CC2)n1`, 4.25% (inactive).
The result for `COC(=O)c1[nH]c(=O)c2ccccc2c1O` reads -11.7% (inactive); that for `O=C1C=CC(=O)C(C2=C3C(=O)N(CCc4ccccc4)CC(=O)N3CCC2)=C1`, 0.713% (inactive); that for `O=C(c1cc2cc(Br)ccc2o1)N1CCCCC1`, 5.37% (inactive).
Turning to `Cc1nc(N)sc1C(=O)N/N=C/c1ccco1`, the growth inhibition is -1.68% (inactive).
The result for `O[C@H]1COC2C1OC[C@@H]2O` (stereo partly drawn) reads -2.02% (inactive); that for `CC(C)Cc1ccc(C(C)C(=O)Nc2ccc(O)cc2)cc1` (stereo not drawn), -4.11% (inactive); that for `Cc1ccc2nc(N=C(N)N)nc(C)c2c1`, -4.91% (inactive).
With `O=C(CN1C(=O)/C(=C/c2cccc(Br)c2)SC1=S)Nc1cccnc1` the figure was -5.73% (inactive).
The result for `Nc1cccc2c1nnn2C1OC(CO)C(O)C(O)C1O` (stereo not drawn) reads -0.754% (inactive); that for `C=CCNC(=O)c1ccc(-c2cccc([N+](=O)[O-])c2)o1`, 0.359% (inactive).
With `CCc1ccc(CN(C)Cc2nc(Cc3ccccc3)no2)nc1`, the growth inhibition is -0.638% (inactive).
The result for `CCN1CCN(C(=S)c2ccc(OC)cc2)CC1` reads -1.26% (inactive); that for `O=C(O)c1ccccc1C(=O)OCCCCOC(=O)c1ccccc1C(=O)O`, -3.9% (inactive).
With `COC(=O)c1ccccc1NC(=O)NCc1ccccc1` the figure was -7.31% (inactive); with `CCCCOn1c(C)c(C(C)=O)c2c3no[n+]([O-])c3ccc21`, -14.4% (inactive).
Consider `O=C(c1ccc(Cl)cc1)C1CCCN(Cc2ccc(Oc3ncccn3)cc2)C1` (stereo not drawn), for which the growth inhibition is -7.65% (inactive).
